Experimental data: PubChem BioAssay (NCATS)
Inconclusive results are not listed. Activity calls are given as the source filed them. Calls follow the shape of the dose curve; as a rule, active = well fitted inhibition curve with a large enough effect; inconclusive = small, poorly fitted or top-dose-only effect; inactive = flat fitted curve, though single readings scatter.

Assay: qHTS drug screen for cell cycle checkpoint inhibitors in PARPi-resistant BRCA-mutant ovarian cancer cell lines. (AID 1963452)
Conditions: PEO1/OlaR viability, CellTiter-Glo luminescence, 96 h; measured here: PEO4 Z-AUC; stronger effect = lower value
Procedure, shortened: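 PEO1, PEO4 and PEO1/OlaR ovarian cancer cells, 600 per well, exposed 96 h at 37C to a dilution series. Viability read by CellTiter-Glo luminescence, normalized to DMSO and empty wells; activity summarized as Z-AUC.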
`CC(=O)OCC(=O)[C@@]12N=C(C)O[C@@H]1C[C@H]1[C@@H]3CCC4=CC(=O)C=C[C@]4(C)[C@H]3[C@@H](O)C[C@@]12C` gave a Z-AUC of 0.153. For `CC[C@H](C)C(=O)O[C@H]1CCC=C2C=C[C@H](C)[C@H](CC[C@@H]3C[C@@H](O)CC(=O)O3)[C@H]21`, the Z-AUC was 1.15. Work on `C[C@]12C=CC(=O)C=C1CC[C@@H]1[C@@H]2[C@@H](O)C[C@@]2(C)[C@H]1CC[C@]2(O)C(=O)CO` yielded a Z-AUC of -0.444. `CC(=O)N(O)CCCCCNC(=O)CCC(=O)N(O)CCCCCNC(=O)CCC(=O)N(O)CCCCCN` showed a Z-AUC of -0.683. For `COc1cccc2c1C(=O)c1c(O)c3c(c(O)c1C2=O)C[C@@](O)(C(=O)CO)C[C@@H]3O[C@H]1C[C@H](N)[C@H](O)[C@H](C)O1`, the Z-AUC was -0.369. In the case of `Nc1ccn([C@@H]2O[C@H](CO)[C@@H](O)C2(F)F)c(=O)n1`, the Z-AUC is reported as -1.86.

Assay: qHTS profiling for inhibitors of Plasmodium falciparum proliferation (AID 504749);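 also: 0% = DMSO vehicle and full inhibition = artemisinin control; nearly all actives have a fitted effect of over 60% in size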
Conditions: P. falciparum in erythrocytes, SYBR Green DNA, 72 h; at 12.8 µM (top of the series); parasite line A
Procedure, shortened: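 P. falciparum-infected erythrocytes (0.3% parasitemia, 2.5% hematocrit) incubated with compound 72 h at 37 C, 5% CO2. Parasite DNA detected by SYBR Green after lysis, overnight at room temperature; normalised to 0.29 uM artemisinin and DMSO.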
For `Cc1cccc(C)c1NC(=O)CN1CCN(CCCC(c2ccc(F)cc2)c2ccc(F)cc2)CC1`, the activity, negative = inhibition was -9.2% (inactive). In the case of `CN1CCN(CCCN2c3ccccc3Sc3ccc(S(=O)(=O)N(C)C)cc32)CC1`, the activity, negative = inhibition is reported as 5.01% (inactive). In the case of `CCN(CCCc1ccccc1)CCCc1ccccc1`, the activity, negative = inhibition is reported as -8.39% (inactive). With `Cc1ccnc(NS(=O)(=O)c2ccc(N)cc2)n1` the activity, negative = inhibition was 9.46% (inactive). In the case of `COc1c2occc2c(OC)c2c(=O)cc(C)oc12`, the activity, negative = inhibition is reported as 5.55% (inactive). With `CC(=O)N(O)CCCCCNC(=O)CCC(=O)N(O)CCCCCNC(=O)CCC(=O)N(O)CCCCCN` the activity, negative = inhibition was 5.32% (inactive). For `CCCCCCCCCCCCCCCC[N+](C)(C)CCN(Cc1ccc(OC)cc1)c1ncccn1`, the activity, negative = inhibition was -28.5% (inactive). In the case of `O=C1c2ccccc2C(=O)C1c1ccccc1`, the activity, negative = inhibition is reported as 17.2% (inactive).

Same assay, conditions: P. falciparum in erythrocytes, SYBR Green DNA, 72 h; at 12.8 µM (top of the series); parasite line B
For `Cc1cccc(C)c1NC(=O)CN1CCN(CCCC(c2ccc(F)cc2)c2ccc(F)cc2)CC1`, the activity, negative = inhibition was -3.17% (inactive). For `CN1CCN(CCCN2c3ccccc3Sc3ccc(S(=O)(=O)N(C)C)cc32)CC1`, the activity, negative = inhibition was -5.83% (inactive). With `CCN(CCCc1ccccc1)CCCc1ccccc1` the activity, negative = inhibition was -11% (inactive). For `Cc1ccnc(NS(=O)(=O)c2ccc(N)cc2)n1`, the activity, negative = inhibition was -14.9% (inactive). For `COc1c2occc2c(OC)c2c(=O)cc(C)oc12`, the activity, negative = inhibition was 4.52% (inactive). In the case of `CC(=O)N(O)CCCCCNC(=O)CCC(=O)N(O)CCCCCNC(=O)CCC(=O)N(O)CCCCCN`, the activity, negative = inhibition is reported as 1.3% (inactive). In the case of `O=C1c2ccccc2C(=O)C1c1ccccc1`, the activity, negative = inhibition is reported as 11.5% (inactive).

Same assay, conditions: P. falciparum in erythrocytes, SYBR Green DNA, 72 h; at 28.7 µM (top of the series); parasite line A
With `CN1C2CCC1CC(OC(=O)c1c[nH]c3ccccc13)C2` (stereo not drawn) the activity, negative = inhibition was 9.99% (inactive). In the case of `Cc1ncc(CSSCc2cnc(C)c(O)c2CO)c(CO)c1O`, the activity, negative = inhibition is reported as 0.466% (inactive). With `CC(C)COC(=O)OCN1C(=O)CN(CCN2CC(=O)N(COC(=O)OCC(C)C)C(=O)C2)CC1=O` the activity, negative = inhibition was 4.43% (inactive). With `CN1CCC[C@@H]1c1cccnc1` the activity, negative = inhibition was 3.02% (inactive). For `Oc1c(Cl)cc(Cl)cc1Sc1cc(Cl)cc(Cl)c1O`, the activity, negative = inhibition was -0.752% (inactive). With `CCN1CCN(c2cc3c(cc2F)c(=O)c(C(=O)O)cn3C2CC2)CC1` the activity, negative = inhibition was -8.55% (inactive). With `CNCCC=C1c2ccccc2CCc2ccccc21` the activity, negative = inhibition was -6.28% (inactive). For `C[N+]1(CCCCC[N+]2(C)CCCC2)CCCC1`, the activity, negative = inhibition was 2.83% (inactive). With `CCCCCC=CCC=CCCCCCCCC(=O)OCC` the activity, negative = inhibition was 1.14% (inactive). With `N[C@@H](Cc1cnc[nH]1)C(=O)O` the activity, negative = inhibition was 3.46% (inactive). In the case of `CC(O)C(=O)O` (stereo not drawn), the activity, negative = inhibition is reported as 1.12% (inactive). With `O=C1[C@H]2CCCC[C@H]2C(=O)N1CCCCN1CCN(c2nsc3ccccc23)CC1` the activity, negative = inhibition was -3.99% (inactive). For `CC(=O)Oc1ccc(C(c2ccc(OC(C)=O)cc2)c2ccccn2)cc1`, the activity, negative = inhibition was 0.325% (inactive). With `NC(CO)(CO)CO` the activity, negative = inhibition was 6.7% (inactive). In the case of `C1CCc2nnnn2CC1`, the activity, negative = inhibition is reported as 11.2% (inactive). With `COC1=CC(=O)C[C@@H](C)[C@]12Oc1c(Cl)c(OC)cc(OC)c1C2=O` the activity, negative = inhibition was 4.87% (inactive). For `CC1(C)CCC(NC(=O)[C@@H](N)CCC(=O)O)CC1`, the activity, negative = inhibition was 2.48% (inactive). In the case of `CC(O)(P(=O)(O)O)P(=O)(O)O`, the activity, negative = inhibition is reported as 10.5% (inactive). With `c1ccc(CNCCNCc2ccccc2)cc1` the activity, negative = inhibition was 2.06% (inactive).

Same assay, conditions: P. falciparum in erythrocytes, SYBR Green DNA, 72 h; at 28.7 µM (top of the series); parasite line B
With `Cc1ccc(O)c2ncccc12` the activity, negative = inhibition was -28.2% (inactive). With `CN1C2CCC1CC(OC(=O)c1c[nH]c3ccccc13)C2` (stereo not drawn) the activity, negative = inhibition was 3.24% (inactive). In the case of `Cc1ncc(CSSCc2cnc(C)c(O)c2CO)c(CO)c1O`, the activity, negative = inhibition is reported as -3.16% (inactive). For `CC(C)COC(=O)OCN1C(=O)CN(CCN2CC(=O)N(COC(=O)OCC(C)C)C(=O)C2)CC1=O`, the activity, negative = inhibition was 8.61% (inactive). For `Oc1c(Cl)cc(Cl)cc1Sc1cc(Cl)cc(Cl)c1O`, the activity, negative = inhibition was -1.75% (inactive). For `CCN1CCN(c2cc3c(cc2F)c(=O)c(C(=O)O)cn3C2CC2)CC1`, the activity, negative = inhibition was -3.41% (inactive). For `C[N+]1(CCCCC[N+]2(C)CCCC2)CCCC1`, the activity, negative = inhibition was 3.44% (inactive). In the case of `CCCCCC=CCC=CCCCCCCCC(=O)OCC`, the activity, negative = inhibition is reported as 2.81% (inactive). With `N[C@@H](Cc1cnc[nH]1)C(=O)O` the activity, negative = inhibition was 9.36% (inactive). For `CC(O)C(=O)O` (stereo not drawn), the activity, negative = inhibition was 5.39% (inactive). For `O=C1[C@H]2CCCC[C@H]2C(=O)N1CCCCN1CCN(c2nsc3ccccc23)CC1`, the activity, negative = inhibition was 7.58% (inactive). In the case of `CC(=O)Oc1ccc(C(c2ccc(OC(C)=O)cc2)c2ccccn2)cc1`, the activity, negative = inhibition is reported as 3.02% (inactive). For `NC(CO)(CO)CO`, the activity, negative = inhibition was -0.553% (inactive). For `C1CCc2nnnn2CC1`, the activity, negative = inhibition was 0.626% (inactive). In the case of `COC1=CC(=O)C[C@@H](C)[C@]12Oc1c(Cl)c(OC)cc(OC)c1C2=O`, the activity, negative = inhibition is reported as -1.47% (inactive). With `CC1(C)CCC(NC(=O)[C@@H](N)CCC(=O)O)CC1` the activity, negative = inhibition was 10.3% (inactive). In the case of `CC(O)(P(=O)(O)O)P(=O)(O)O`, the activity, negative = inhibition is reported as 4.89% (inactive). In the case of `c1ccc(CNCCNCc2ccccc2)cc1`, the activity, negative = inhibition is reported as 5.37% (inactive).
